Among the test systems are DU-145 prostate; K-562 leukemia; MALME-3M melanoma; MDA-MB-231 breast; RXF 393 renal; SF-268 CNS; SF-295 CNS; SF-539 CNS; UACC-257 melanoma; M14 melanoma; HCT-15 colon; HT29 colon; SNB-75 CNS; SNB-19 CNS; U251 CNS; PC-3 prostate; SK-MEL-5 melanoma; UACC-62 melanoma; LOX IMVI melanoma; SK-MEL-28 melanoma.
Holding throughout (assay): NCI-60 one-dose screen, 48 h (100 = growth as untreated, 0 = no growth, -100 = all killed)
Details in all cases: 10 µM unless noted

Compounds without any hit were thinned out: in the full panel of roughly 83,000, 20% have a hit.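 Method: cells in 96-well plates; compound added at one concentration; 48 h incubation; percent growth measured; values under 10 scored active.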 A number with no mark means an inactive call. Active and inactive are the calls of the source.

`Cc1nn(-c2ccccc2)c(N)c1N=C1NC(=O)/C(=C/c2ccc(Br)cc2)S1`: the growth in the assay on DU-145 prostate was 96.4%; in the assay with K-562 leukemia it was 58.8%; with MALME-3M melanoma it was 93.8%; in the assay with MDA-MB-231 breast, 86%; in the assay on RXF 393 renal it was 151%; with SF-268 CNS it was 81.6%. Moreover, the growth with SF-295 CNS was 87.2%; with SF-539 CNS, 83.4%; in the assay with UACC-257 melanoma, 111%; in the assay with M14 melanoma, 89.9%; in the assay on HCT-15 colon it was 81.5%; with HT29 colon, 106%. Besides, the growth is 85.2% in the assay on SNB-75 CNS; 73.5% in the assay on SNB-19 CNS; 77.1% in the assay on U251 CNS; 74% in the assay with PC-3 prostate; 99% in the assay on SK-MEL-5 melanoma; 77.6% in the assay with UACC-62 melanoma. Besides, the growth was 90.4% with LOX IMVI melanoma and 94.5% in the assay with SK-MEL-28 melanoma.

As to `O=S(=O)(NCCNc1nccc(-c2c(-c3ccc(F)c(O)c3)nc3sccn23)n1)c1ccc(F)cc1`, the growth is 34.4% with DU-145 prostate; 14.7% in the assay on K-562 leukemia; 5.92% (active) with MALME-3M melanoma; 25.5% with MDA-MB-231 breast; -4.56% (active) in the assay with RXF 393 renal; 37.3% in the assay with SF-268 CNS. For the same compound, the growth was 53.4% with SF-295 CNS; 44.3% with SF-539 CNS; 32.1% in the assay with UACC-257 melanoma; 15.5% in the assay on M14 melanoma; 29.9% in the assay with HCT-15 colon; 16.7% in the assay with HT29 colon. Also, the growth is 64.1% in the assay on SNB-75 CNS; 59.1% in the assay on SNB-19 CNS; 45.5% in the assay with U251 CNS; 29.9% in the assay on PC-3 prostate; -41.5% (active) in the assay with SK-MEL-5 melanoma; 4.93% (active) in the assay on UACC-62 melanoma. Besides, the growth in the assay on LOX IMVI melanoma is 16.6%; with SK-MEL-28 melanoma it was 20.5%.

On to `C#CCn1cnc2cnc(Nc3cccc(NC(=O)C=C)c3)nc21`, for which the growth with DU-145 prostate was 93.5% [6.25 µM]; in the assay on K-562 leukemia, 5.9% [6.25 µM] (active); in the assay on MALME-3M melanoma it was 76.7% [6.25 µM]; in the assay with MDA-MB-231 breast, 81.5% [6.25 µM]; in the assay on RXF 393 renal, 86.6% [6.25 µM]; in the assay on SF-268 CNS, 84.7% [6.25 µM]. Besides, the growth in the assay on SF-295 CNS is 72.4% [6.25 µM]; in the assay with SF-539 CNS, 72.3% [6.25 µM]; in the assay with UACC-257 melanoma, 61.5% [6.25 µM]; in the assay with M14 melanoma it was 62% [6.25 µM]; with HCT-15 colon it was 91.7% [6.25 µM]; with HT29 colon, 70.5% [6.25 µM]. In addition, the growth is 86.2% [6.25 µM] in the assay with SNB-75 CNS; 88.3% [6.25 µM] in the assay on SNB-19 CNS; 75.5% [6.25 µM] in the assay with U251 CNS; 9.21% [6.25 µM] (active) with PC-3 prostate; 92.4% [6.25 µM] in the assay with SK-MEL-5 melanoma; 62.5% [6.25 µM] in the assay on UACC-62 melanoma. Further, the growth in the assay on LOX IMVI melanoma is 82.7% [6.25 µM]; with SK-MEL-28 melanoma it was 82.2% [6.25 µM].

For the compound `Nn1c(=O)c(=O)[nH]c2c(cnn2-c2ccccc2)c1=O`, the growth with DU-145 prostate was 114%; with K-562 leukemia, 96.4%; in the assay on MALME-3M melanoma, 106%; in the assay on MDA-MB-231 breast it was 105%; in the assay with RXF 393 renal, 113%; in the assay on SF-268 CNS it was 99.7%. Besides, the growth in the assay with SF-295 CNS is 102%; with SF-539 CNS, 99.8%; in the assay with UACC-257 melanoma, 107%; with M14 melanoma, 110%; in the assay with HCT-15 colon, 101%; with HT29 colon, 110%. In addition, the growth was 92.5% with SNB-75 CNS; 103% in the assay with SNB-19 CNS; 105% in the assay with U251 CNS; 106% in the assay with PC-3 prostate; 101% in the assay with SK-MEL-5 melanoma; 102% in the assay on UACC-62 melanoma. Besides, the growth in the assay with LOX IMVI melanoma is 101%; in the assay with SK-MEL-28 melanoma, 113%.

`Cc1ccc(N2C(=O)CCC2=O)cc1`: the growth in the assay on DU-145 prostate was 112%; in the assay with K-562 leukemia, 113%; in the assay on MALME-3M melanoma it was 108%; in the assay with MDA-MB-231 breast, 93.7%; with RXF 393 renal it was 121%; in the assay with SF-268 CNS, 103%. Also, the growth in the assay on SF-295 CNS was 99.7%; in the assay with SF-539 CNS it was 101%; with UACC-257 melanoma, 109%; with M14 melanoma it was 90.9%; with HCT-15 colon it was 96.3%; in the assay on HT29 colon, 98.9%. Moreover, the growth was 103% in the assay on SNB-75 CNS; 104% with SNB-19 CNS; 105% in the assay on U251 CNS; 99.5% in the assay with PC-3 prostate; 100% in the assay with SK-MEL-5 melanoma; 98% with UACC-62 melanoma. Moreover, the growth in the assay on LOX IMVI melanoma is 102%; with SK-MEL-28 melanoma, 105%.

For `CC/C=C\C[C@H](O)C/C=C1/C(=O)C=C[C@@H]1C/C=C\CCCC(=O)O`, the growth in the assay on DU-145 prostate is 60.2%; with K-562 leukemia it was 17.1%; with MALME-3M melanoma it was 67.5%; in the assay with MDA-MB-231 breast, 56.7%; in the assay on RXF 393 renal, 94.2%; in the assay on SF-268 CNS it was 81.3%. In addition, the growth in the assay with SF-295 CNS was 96%; in the assay on SF-539 CNS, 59.2%; in the assay on UACC-257 melanoma it was 55.2%; with M14 melanoma it was 57.8%; in the assay on HCT-15 colon, 74.6%; with HT29 colon it was 47.9%. Moreover, the growth is 88.9% in the assay with SNB-75 CNS; 65% in the assay on SNB-19 CNS; 3.29% (active) in the assay with U251 CNS; 61.3% with PC-3 prostate; 60.3% in the assay with SK-MEL-5 melanoma; 27.7% in the assay with UACC-62 melanoma. The growth in the assay with LOX IMVI melanoma is 17.4%; in the assay with SK-MEL-28 melanoma, 54.4%.

For the compound `COc1cccc(-c2cc(-c3cccc(Cl)c3)c(C#N)c(=O)[nH]2)c1`, the growth is 88% in the assay on DU-145 prostate; 31.3% in the assay on K-562 leukemia; 69.8% with MALME-3M melanoma; 96.1% in the assay on MDA-MB-231 breast; 75% in the assay with RXF 393 renal; 79.1% with SF-268 CNS. The growth was 74.2% in the assay on SF-295 CNS; 74.5% in the assay on SF-539 CNS; 85.5% in the assay on UACC-257 melanoma; 58.3% in the assay with M14 melanoma; 48.6% in the assay with HCT-15 colon; 103% in the assay on HT29 colon. Further, the growth in the assay on SNB-75 CNS was 30.8%; in the assay on SNB-19 CNS, 71.8%; in the assay on U251 CNS, 73.2%; in the assay on PC-3 prostate it was 73.7%; in the assay with SK-MEL-5 melanoma, 68.6%; in the assay on UACC-62 melanoma it was 42.4%. Moreover, the results for the growth with LOX IMVI melanoma and in the assay with SK-MEL-28 melanoma were 75.1% and 72.3%, respectively.

The record behind these values is PubChem BioAssay (NCI).
